Our source for the growth values is PubChem BioAssay (NCI).

Structures are written as SMILES. About 83,000 compounds went through this panel and 20% of them were active in at least one assay; those are over-represented in the sample as a whole.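 Growth was measured after 48 h exposure to one concentration of compound in 96-well plates. Values under 10 count as active.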 A number with no mark means an inactive call. The source made the active and inactive calls.

Test systems include NCI-H23 lung; NCI-H226 lung; NCI-H322M lung; HOP-62 NSCLC; NCI-H460 lung; HOP-92 NSCLC; NCI-H522 lung; A549/ATCC NSCLC; 786-0 renal; COLO 205 colon; DU-145 prostate; K-562 leukemia; MALME-3M melanoma; MDA-MB-231 breast; SF-268 CNS; SF-295 CNS; SF-539 CNS; UACC-257 melanoma; M14 melanoma.
Holding throughout (experiment): NCI-60 one-dose screen, 48 h (100 = growth as untreated, 0 = no growth, -100 = all killed)
Conditions in all cases: 10 µM

In the case of `COc1cccc2nc(Nc3cccc(NC(=O)c4ccc(CN5CCCN(C)CC5)c(C(F)(F)F)c4)c3)ccc12`, the growth in the experiment on NCI-H23 lung was -97.9% (active); in the experiment with NCI-H226 lung it was -70.5% (active); in the experiment with NCI-H322M lung, -100% (active); in the experiment with HOP-62 NSCLC, -74.7% (active); with NCI-H460 lung, -83.6% (active); in the experiment with HOP-92 NSCLC, -83.5% (active). For the same molecule, the growth with NCI-H522 lung is -67.5% (active); in the experiment on A549/ATCC NSCLC it was -75.6% (active); with 786-0 renal, -84.9% (active); with COLO 205 colon, -56.9% (active); in the experiment with DU-145 prostate it was -83.4% (active); in the experiment on K-562 leukemia, 5.93% (active). Also, the growth was -96.3% (active) with MALME-3M melanoma; -99.1% (active) in the experiment with MDA-MB-231 breast; -50.3% (active) in the experiment with SF-268 CNS; -97.7% (active) in the experiment with SF-295 CNS; -100% (active) in the experiment on SF-539 CNS; -86% (active) in the experiment with UACC-257 melanoma. The growth in the experiment on M14 melanoma was -90.5% (active).

With `Cc1ccc2nc(-c3ccc(-c4nnc(SCC(=O)Nc5ccc(Cl)cc5)o4)cc3)[nH]c2c1`, the growth in the experiment on NCI-H23 lung is 29.1%; in the experiment on NCI-H226 lung it was 9.53% (active); in the experiment on NCI-H322M lung, 27.6%; in the experiment on HOP-62 NSCLC it was 61.8%; in the experiment with NCI-H460 lung, 6.19% (active); in the experiment with HOP-92 NSCLC, 84.9%. Also, the growth with NCI-H522 lung was 51.1%; with A549/ATCC NSCLC, 29.1%; with 786-0 renal it was 68.5%; in the experiment on COLO 205 colon it was 46.1%; in the experiment with DU-145 prostate, 45%; in the experiment on K-562 leukemia, 18%. Moreover, the growth was 26.2% in the experiment with MALME-3M melanoma; 10.6% with MDA-MB-231 breast; 68.6% with SF-268 CNS; 21.4% in the experiment with SF-295 CNS; 57% with SF-539 CNS; 102% in the experiment on UACC-257 melanoma. Moreover, in the experiment with M14 melanoma, the growth is 53.6%.

Take `O/N=C(\CSc1nnc(-c2c[nH]c3ccccc23)n1-c1ccccc1)c1ccc(Cl)cc1`: the growth was 47.3% in the experiment with NCI-H23 lung; 14.3% with NCI-H226 lung; -49.3% (active) in the experiment on NCI-H322M lung; -64.1% (active) in the experiment on HOP-62 NSCLC; 10.5% in the experiment with NCI-H460 lung; -8.42% (active) in the experiment with HOP-92 NSCLC. The growth in the experiment on NCI-H522 lung is 12.4%; with A549/ATCC NSCLC, 21.5%; in the experiment with 786-0 renal, 34.1%; with COLO 205 colon it was 10.2%; in the experiment on DU-145 prostate it was -30.9% (active); with K-562 leukemia, 6.93% (active). Besides, the growth in the experiment on MALME-3M melanoma is 11.1%; in the experiment with MDA-MB-231 breast, -54.5% (active); in the experiment on SF-268 CNS, -49% (active); in the experiment on SF-295 CNS it was 14.1%; in the experiment with SF-539 CNS, 29.5%; in the experiment with UACC-257 melanoma, 44.3%. The growth with M14 melanoma is -47.3% (active).

As to `N#Cc1ccc(-c2nn(-c3ccc(C(=O)O)cc3)cc2CNc2cccc(Br)c2)cc1`, the growth in the experiment with NCI-H23 lung was 10.6%; with NCI-H226 lung, 44.4%; in the experiment on NCI-H322M lung, 85.5%; in the experiment with HOP-62 NSCLC, 42%; in the experiment with NCI-H460 lung, 37.8%; in the experiment with HOP-92 NSCLC, 56.5%. Besides, the growth is 73.4% in the experiment with NCI-H522 lung; 55.7% with A549/ATCC NSCLC; 45% in the experiment with 786-0 renal; 117% in the experiment on COLO 205 colon; 76.8% in the experiment with DU-145 prostate; 46.3% with K-562 leukemia. Also, the growth in the experiment on MALME-3M melanoma was 95.6%; with MDA-MB-231 breast, 89.4%; in the experiment with SF-268 CNS it was 51.7%; in the experiment with SF-295 CNS, 42.5%; in the experiment on SF-539 CNS, 38.6%; in the experiment with UACC-257 melanoma it was 65.7%. In addition, in the experiment with M14 melanoma, the growth is 37.2%.

`COc1ccc(C2NC(=S)NC(C)=C2C(=O)OC(C)C)cc1OC` (centres undefined): the growth with NCI-H23 lung is 111%; in the experiment with NCI-H226 lung, 94.8%; in the experiment with NCI-H322M lung, 96.8%; in the experiment with HOP-62 NSCLC, 103%; in the experiment on NCI-H460 lung it was 114%; with HOP-92 NSCLC, 101%. The growth in the experiment on NCI-H522 lung is 102%; in the experiment on A549/ATCC NSCLC it was 114%; in the experiment on 786-0 renal, 93.2%; in the experiment on COLO 205 colon it was 140%; in the experiment with DU-145 prostate it was 110%; with K-562 leukemia, 105%. The growth in the experiment on MALME-3M melanoma is 95.7%; with MDA-MB-231 breast, 105%; in the experiment on SF-268 CNS, 107%; with SF-295 CNS, 97.4%; in the experiment on SF-539 CNS, 103%; in the experiment on UACC-257 melanoma it was 119%. Also, the growth with M14 melanoma is 105%.

With `O=C(NO)c1ccc(Cn2ccc3c(Nc4ccccc4)ncnc32)cc1`, the growth was -87.2% (active) in the experiment on NCI-H23 lung; 32% with NCI-H226 lung; 42.7% with NCI-H322M lung; 14.4% with HOP-62 NSCLC; 13.1% in the experiment with NCI-H460 lung; -16.3% (active) in the experiment with HOP-92 NSCLC. Besides, the growth in the experiment with NCI-H522 lung is -40.4% (active); with A549/ATCC NSCLC, 25.3%; with 786-0 renal, 31%; with COLO 205 colon, -84.9% (active); with DU-145 prostate it was 20%; in the experiment with K-562 leukemia, 12.1%. Besides, the growth was -4.38% (active) with MALME-3M melanoma; -30.6% (active) with MDA-MB-231 breast; 30.8% in the experiment on SF-268 CNS; -67.5% (active) in the experiment on SF-295 CNS; -80% (active) with SF-539 CNS; 26.5% in the experiment on UACC-257 melanoma. In addition, in the experiment on M14 melanoma, the growth was 10.5%.
